Test results published in PubChem BioAssay AID1224858 (National Center for Advancing Translational Sciences (NCATS), 2016).
Results filed as inconclusive are left out. Calls of active or inactive are those of the source. Calls come from the whole dose curve; as a rule, active = well fitted inhibition curve with a large enough effect; inconclusive = small, poorly fitted or top-dose-only effect; inactive = no such curve, though single readings can be large or run the other way.

assay: Confirmation assay for measurement of the activity of small molecule inhibitors on Zika virus induced Caspase-3 activity in human astrocytes; settings: ZIKV-induced caspase-3/7 luminescence, 6 h; series mostly up to 46.1 µM
Excerpt: National Center for Advancing Translational Sciences [NCATS] Johns Hopkins University School of Medicine Florida State University Assay Overview: Increase in the Caspase-3 activity indicates an activation of apoptosis cell death pathway caused by Zika virus infection in certain types of neuronal cells including human neural progenitor cells (hNPCs), astrocytes, and astrocytoma cell line (SNB-19). This cell-based caspase-3 activity assay measures the increased caspase-3 activity in the human astrocytes after a 6-hour Zika virus infection with a luminescence readout. A decrease in the luminescence signal in this assay by small molecule treatment indicates an inhibitory effect of that small molecule on the Zika virus induced caspase-3 activity that may correlate with its effect on reduction of Zika virus caused cell death.
Assay Protocol Summary: The medium for astrocytes contains AM basal medium (ScienCell, Cat.# 1801), AGS (ScienCell, Cat.# 1801), 10% FBS, and 1% Pen/Strep. A Caspase-Glo 3/7 assay kit (catalog number G8092; Promega, Madison, WI) was used to detect caspase-3 activity induced by Zika virus infection in human cells. The reagent mixture was reconstituted as described in the protocol from the manufacturer. Polystyrene tissue culture treated and PDL coated white plates were obtained from Greiner Bio-One (Monroe, NC). Cells were seeded in 384- or 1536-well assay plates and cultured at 37 C with 5% CO2 for 16 to 20 hours. The typical cell seeding density in the 1536-well plate assay is 350 cells/well in 3 ul medium for astrocytes in tissue culture treated plates. Compounds were added to cells and incubated for one hour before addition of ZIKV solution to cells (2 FFU/cell). After incubation at 37 C with 5% CO2 for 6 hours, the reagent mixture of Caspase-Glo 3/7 assay kit was added to each well, followed by incubation at room temperature for 30 minutes. The luminescence intensity of the assay plates was measured using a ViewLux plate reader (PerkinElmer). Data were normalized by using the cell-containing wells without ZIKV as a negative control (0% induction of caspase 3/7 activity) and wells containing ZIKV infected cells (Caspase-3 activity induced) as a positive control (100% induction of caspase 3 activity). The percentage inhibitions of the increased Caspase-3 activity by small molecule inhibitors were then calculated.

Structure (SMILES)	Potency
CC1(C)Cc2c(sc(NC(=S)NC(=O)c3ccccc3)c2C(=O)O)CO1	inactive
Cc1c(C(=O)O)c(O)cc2c1C(=O)c1c(O)c([C@@H]3O[C@H](CO)[C@@H](O)[C@H](O)[C@H]3O)c(O)c(O)c1C2=O	inactive
O=C(Nc1ncc([N+](=O)[O-])s1)c1cccs1	1.95 µM (active)
O=C(O)CCC(=O)c1ccc(-c2ccccc2)cc1	19.5 µM (active)
CC(C)OC(=O)CCCC=CC[C@@H]1[C@H](C=C[C@@H](O)COc2cccc(C(F)(F)F)c2)[C@H](O)C[C@@H]1O	inactive
O=C(Nc1ccc([N+](=O)[O-])cc1Cl)c1cc(Cl)ccc1O	1.73 µM (active)
O=C1NC(=O)C(=Cc2ccc(-c3ccc(F)cc3)o2)S1	12.3 µM (active)
Cc1nc(N)sc1-c1ccnc(Nc2ccc(N3CCOCC3)cc2)n1	inactive
Cc1cc(O)c2c(c1)C(=O)c1cc(O)cc(O)c1C2=O	2.75 µM (active)
CCCCCCOc1ccccc1C(N)=O	inactive
CC1(C)OC2=C(C(=O)c3ccccc3C2=O)[C@H](NCc2ccccc2)[C@H]1O	35.5 µM (active)
Oc1ccc(/C=C/c2cc(O)cc(O)c2)cc1	15.5 µM (active)
CCCCC1C(=O)N(c2ccccc2)N(c2ccc(O)cc2)C1=O (stereo not given)	inactive
Cc1nc(-c2ccc(OCC(C)C)c(C#N)c2)sc1C(=O)O	2.18 µM (active)
O=C(Nc1ccc(C(=O)O)c(O)c1)c1ccccc1	4.89 µM (active)
COCCn1c2c([n+](Cc3cnccn3)c1C)C(=O)c1ccccc1C2=O	5.48 µM (active)
COc1ccc(-c2cc(=O)c3c(O)cc(O)cc3o2)cc1O	13.8 µM (active)
COc1cccc(-c2cc(=O)c3ccccc3o2)c1N	6.9 µM (active)
COc1ccc(NC(=O)/C=C/c2ccc(Cl)cc2)cc1	3.88 µM (active)
C[C@@H]1CCN(C(=O)CC#N)C[C@H]1N(C)c1ncnc2[nH]ccc12	inactive

Structure (SMILES)	Potency
CC(=O)Oc1cccc2c1C(=O)c1c(OC(C)=O)cc(C(=O)O)cc1C2=O	15.5 µM (active)
O=C(Oc1ccccc1)c1cccc(C(=O)Oc2ccccc2)c1	6.31 µM (active)
CN(C)c1ccc(/C=C2\C(=O)Nc3ccccc32)cc1	8.69 µM (active)
Cc1[nH]c(C=C2C(=O)Nc3ccccc32)c(C)c1CCC(=O)O	inactive
COc1cc2nc(-c3ccc(N4CCN(C)CC4)cc3)nc(NCCN3CCOCC3)c2cc1OC	inactive
O=c1oc2cc(O)ccc2s1	inactive
CC(=Cc1ccccc1)C=C1SC(=S)N(CC(=O)O)C1=O	19.5 µM (active)
COc1ccc(/C=C/C(=O)Nc2ccccc2C(=O)O)cc1OC	13.8 µM (active)
Cc1ccc(O)c(-n2nc3ccccc3n2)c1	7.74 µM (active)
Cc1oncc1C(=O)Nc1ccc(C(F)(F)F)cc1	3.88 µM (active)
Nc1ccc(-c2ccc3ccccc3n2)cc1	4.35 µM (active)
COc1cc(NC(C)CCCN)c2ncccc2c1 (stereo not given)	inactive
CC(C)Oc1ccc2c(=O)c(-c3ccccc3)coc2c1	10.9 µM (active)
Clc1ccccc1-c1nc(-c2ccncc2)no1	6.15 µM (active)
CCN1/C(=C/C=C/c2sc3ccccc3[n+]2CC)Sc2ccccc21	inactive
c1ccc2[nH]c(-c3cscn3)nc2c1	9.75 µM (active)
O=C(CS)Nc1ccccc1	inactive
Cc1c(N)c(=O)n(-c2ccccc2)n1C	inactive
CCOCCOC(=O)/C=C/c1ccc(OC)cc1	inactive
O=c1c2ccccc2nc2n1CCc1c-2[nH]c2ccccc12	4.89 µM (active)
